# Tests used:
# Experiment in all cases: DAPPL (digital affinity profiling via proximity ligation, sequencing); 10 mM Tris-HCl pH 7.5, 50 mM NaCl, 1 mM DTT, 4% glycerol, room temperature, 30 min; GST-TFs on glutathione beads, 16-mer random dsDNA library, 0.1% formaldehyde crosslink after washing; high values mean tight binding
# Settings in all cases: protein: recombinant; tags: N-terminal GST; dsDNA, one strand shown
# [1] = target: T1, ERF (Homo sapiens, UniProt P50548 1-548)
# T1 sequence: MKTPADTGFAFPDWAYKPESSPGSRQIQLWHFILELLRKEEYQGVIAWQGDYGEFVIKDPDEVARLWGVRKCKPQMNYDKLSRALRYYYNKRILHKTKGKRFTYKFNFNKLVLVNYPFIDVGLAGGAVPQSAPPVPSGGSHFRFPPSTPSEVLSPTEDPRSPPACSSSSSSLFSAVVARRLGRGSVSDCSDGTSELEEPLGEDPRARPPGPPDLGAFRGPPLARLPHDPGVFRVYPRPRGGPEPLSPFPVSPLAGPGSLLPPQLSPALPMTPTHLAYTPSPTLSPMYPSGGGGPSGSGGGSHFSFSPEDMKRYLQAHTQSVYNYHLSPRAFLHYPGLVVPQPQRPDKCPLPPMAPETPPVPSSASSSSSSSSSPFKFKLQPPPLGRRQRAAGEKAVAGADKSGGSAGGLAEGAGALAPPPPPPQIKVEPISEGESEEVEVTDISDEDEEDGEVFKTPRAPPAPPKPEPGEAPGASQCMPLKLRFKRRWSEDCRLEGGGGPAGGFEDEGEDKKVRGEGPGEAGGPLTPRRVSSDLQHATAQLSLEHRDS
# In short: (§1)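 Human transcription factors were made in yeast as GST fusions, captured on glutathione beads and barcoded with DNA. With a tag-only sample included, the pool was incubated with 200 nmole of a random double-stranded 16-mer DNA library in Tris/NaCl/DTT/glycerol buffer at room temperature for 30 min, then crosslinked with 0.1% formaldehyde after washing, ligated by proximity, amplified and sequenced. For binding signal, each hexamer's read frequency for a factor is divided by its frequency for the tag-only sample.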
# [2] = target: T2, ETV3L (Homo sapiens, UniProt Q6ZN32 1-361)
# T2 sequence: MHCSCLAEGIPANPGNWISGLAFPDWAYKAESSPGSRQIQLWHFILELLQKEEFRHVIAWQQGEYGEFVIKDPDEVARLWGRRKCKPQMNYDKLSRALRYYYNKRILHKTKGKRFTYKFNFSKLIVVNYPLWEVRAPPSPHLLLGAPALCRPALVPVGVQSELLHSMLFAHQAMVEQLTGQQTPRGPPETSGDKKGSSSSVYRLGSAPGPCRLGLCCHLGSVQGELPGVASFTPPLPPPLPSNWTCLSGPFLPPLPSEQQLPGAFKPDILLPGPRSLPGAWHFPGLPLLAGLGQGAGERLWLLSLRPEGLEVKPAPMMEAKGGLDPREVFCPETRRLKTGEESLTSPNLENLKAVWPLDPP
# In short: as §1
# [3] = target: T3, ETS2 (Homo sapiens, UniProt P15036 1-469)
# T3 sequence: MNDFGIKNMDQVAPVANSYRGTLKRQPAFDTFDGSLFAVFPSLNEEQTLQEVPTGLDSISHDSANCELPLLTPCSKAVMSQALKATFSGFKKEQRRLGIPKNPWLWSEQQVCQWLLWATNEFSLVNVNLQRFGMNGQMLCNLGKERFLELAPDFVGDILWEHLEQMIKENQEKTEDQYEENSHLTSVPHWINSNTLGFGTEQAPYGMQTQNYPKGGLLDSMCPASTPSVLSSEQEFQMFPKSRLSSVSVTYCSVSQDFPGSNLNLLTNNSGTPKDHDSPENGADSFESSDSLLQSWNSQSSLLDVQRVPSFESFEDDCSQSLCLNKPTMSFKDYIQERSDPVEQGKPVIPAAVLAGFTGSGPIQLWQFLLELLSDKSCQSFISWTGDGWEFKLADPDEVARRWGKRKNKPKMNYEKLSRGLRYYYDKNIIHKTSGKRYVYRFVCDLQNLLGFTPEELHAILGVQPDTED
# In short: as §1
# [4] = target: T4, SPDEF (Homo sapiens, UniProt O95238 1-335)
# T4 sequence: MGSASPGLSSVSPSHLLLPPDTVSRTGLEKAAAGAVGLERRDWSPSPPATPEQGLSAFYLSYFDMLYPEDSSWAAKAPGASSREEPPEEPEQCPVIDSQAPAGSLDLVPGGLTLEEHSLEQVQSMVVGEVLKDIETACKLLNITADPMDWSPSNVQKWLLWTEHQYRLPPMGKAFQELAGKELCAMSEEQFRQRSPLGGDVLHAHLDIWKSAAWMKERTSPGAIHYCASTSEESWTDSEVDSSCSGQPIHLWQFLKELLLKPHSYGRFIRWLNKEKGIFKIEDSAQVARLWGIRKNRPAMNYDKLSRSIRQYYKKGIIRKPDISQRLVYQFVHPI
# In short: as §1
# [5] = target: T5, ETV7 (Homo sapiens, UniProt Q9Y603 1-341)
# T5 sequence: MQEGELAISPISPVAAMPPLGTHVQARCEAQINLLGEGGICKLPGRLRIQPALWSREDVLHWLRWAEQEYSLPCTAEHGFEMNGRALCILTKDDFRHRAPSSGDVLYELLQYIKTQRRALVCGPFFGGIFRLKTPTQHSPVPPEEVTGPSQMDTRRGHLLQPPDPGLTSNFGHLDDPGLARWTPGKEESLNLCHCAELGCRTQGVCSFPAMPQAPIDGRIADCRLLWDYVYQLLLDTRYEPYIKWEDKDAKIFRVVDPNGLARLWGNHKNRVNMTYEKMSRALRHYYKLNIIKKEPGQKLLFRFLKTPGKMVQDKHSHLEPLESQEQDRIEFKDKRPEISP
# In short: as §1
# [6] = target: T6, ELF5 (Homo sapiens, UniProt Q9UKW6-2 1-255)
# T6 sequence: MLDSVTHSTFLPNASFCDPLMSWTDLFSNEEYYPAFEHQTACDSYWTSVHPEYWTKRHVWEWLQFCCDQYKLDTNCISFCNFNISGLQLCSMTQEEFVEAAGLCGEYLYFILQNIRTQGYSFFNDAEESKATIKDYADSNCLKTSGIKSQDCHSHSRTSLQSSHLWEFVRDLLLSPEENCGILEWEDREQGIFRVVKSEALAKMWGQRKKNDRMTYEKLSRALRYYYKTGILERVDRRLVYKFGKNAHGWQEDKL
# In short: as §1
# [7] = target: T7, ETV3 (Homo sapiens, UniProt P41162-2 1-143)
# T7 sequence: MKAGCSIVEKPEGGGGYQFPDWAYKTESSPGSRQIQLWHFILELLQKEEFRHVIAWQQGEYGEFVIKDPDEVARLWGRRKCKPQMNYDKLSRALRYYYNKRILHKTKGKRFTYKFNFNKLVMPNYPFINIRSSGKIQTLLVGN
# In short: as §1
# [8] = target: ETV6 (Homo sapiens, UniProt P41212 1-452)
# Sequence of ETV6 (P41212 whole entry): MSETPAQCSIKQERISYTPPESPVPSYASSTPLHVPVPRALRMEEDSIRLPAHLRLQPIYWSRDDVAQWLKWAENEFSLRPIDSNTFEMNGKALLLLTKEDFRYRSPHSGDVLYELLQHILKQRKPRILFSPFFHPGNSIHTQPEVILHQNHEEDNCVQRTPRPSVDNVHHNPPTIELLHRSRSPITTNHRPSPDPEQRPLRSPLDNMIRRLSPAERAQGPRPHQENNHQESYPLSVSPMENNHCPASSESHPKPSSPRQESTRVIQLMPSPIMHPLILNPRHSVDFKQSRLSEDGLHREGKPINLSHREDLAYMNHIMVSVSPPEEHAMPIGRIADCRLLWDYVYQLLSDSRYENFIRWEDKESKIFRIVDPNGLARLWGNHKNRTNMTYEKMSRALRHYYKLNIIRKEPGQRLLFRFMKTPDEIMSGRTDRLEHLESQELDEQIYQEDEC
# In short: as §1
Sequence,binding signal [1],binding signal [2],binding signal [3],binding signal [4],binding signal [5],binding signal [6],binding signal [7],binding signal [8]
CTCTGC,"1.56 fold enrichment (6-mer frequency, TF over GST control)","1.52 fold enrichment (6-mer frequency, TF over GST control)","1.54 fold enrichment (6-mer frequency, TF over GST control)","1.4 fold enrichment (6-mer frequency, TF over GST control)","1.27 fold enrichment (6-mer frequency, TF over GST control)","1.34 fold enrichment (6-mer frequency, TF over GST control)","1.5 fold enrichment (6-mer frequency, TF over GST control)","1.27 fold enrichment (6-mer frequency, TF over GST control)"
TTGACT,"1.18 fold enrichment (6-mer frequency, TF over GST control)","1.09 fold enrichment (6-mer frequency, TF over GST control)","1.14 fold enrichment (6-mer frequency, TF over GST control)","1.15 fold enrichment (6-mer frequency, TF over GST control)","1.22 fold enrichment (6-mer frequency, TF over GST control)","1.08 fold enrichment (6-mer frequency, TF over GST control)","1.15 fold enrichment (6-mer frequency, TF over GST control)","1.24 fold enrichment (6-mer frequency, TF over GST control)"
AAACAA,"1.25 fold enrichment (6-mer frequency, TF over GST control)","1.32 fold enrichment (6-mer frequency, TF over GST control)","1.32 fold enrichment (6-mer frequency, TF over GST control)","1.27 fold enrichment (6-mer frequency, TF over GST control)","1.28 fold enrichment (6-mer frequency, TF over GST control)","1.28 fold enrichment (6-mer frequency, TF over GST control)","1.3 fold enrichment (6-mer frequency, TF over GST control)","1.31 fold enrichment (6-mer frequency, TF over GST control)"
TCTTGC,"1.4 fold enrichment (6-mer frequency, TF over GST control)","1.36 fold enrichment (6-mer frequency, TF over GST control)","1.35 fold enrichment (6-mer frequency, TF over GST control)","1.33 fold enrichment (6-mer frequency, TF over GST control)","1.38 fold enrichment (6-mer frequency, TF over GST control)","1.34 fold enrichment (6-mer frequency, TF over GST control)","1.47 fold enrichment (6-mer frequency, TF over GST control)","1.18 fold enrichment (6-mer frequency, TF over GST control)"
AACTAC,"1.54 fold enrichment (6-mer frequency, TF over GST control)","1.44 fold enrichment (6-mer frequency, TF over GST control)","1.42 fold enrichment (6-mer frequency, TF over GST control)","1.48 fold enrichment (6-mer frequency, TF over GST control)","1.39 fold enrichment (6-mer frequency, TF over GST control)","1.5 fold enrichment (6-mer frequency, TF over GST control)","1.45 fold enrichment (6-mer frequency, TF over GST control)","1.51 fold enrichment (6-mer frequency, TF over GST control)"
ATACAG,"1.16 fold enrichment (6-mer frequency, TF over GST control)","1.1 fold enrichment (6-mer frequency, TF over GST control)","1.17 fold enrichment (6-mer frequency, TF over GST control)","1.21 fold enrichment (6-mer frequency, TF over GST control)","1.18 fold enrichment (6-mer frequency, TF over GST control)","1.17 fold enrichment (6-mer frequency, TF over GST control)","1.18 fold enrichment (6-mer frequency, TF over GST control)","1.12 fold enrichment (6-mer frequency, TF over GST control)"
ACAATC,"1.2 fold enrichment (6-mer frequency, TF over GST control)","1.14 fold enrichment (6-mer frequency, TF over GST control)","1.17 fold enrichment (6-mer frequency, TF over GST control)","1.16 fold enrichment (6-mer frequency, TF over GST control)","1.16 fold enrichment (6-mer frequency, TF over GST control)","1.19 fold enrichment (6-mer frequency, TF over GST control)","1.14 fold enrichment (6-mer frequency, TF over GST control)","1.12 fold enrichment (6-mer frequency, TF over GST control)"
AATTTA,"1.27 fold enrichment (6-mer frequency, TF over GST control)","1.25 fold enrichment (6-mer frequency, TF over GST control)","1.18 fold enrichment (6-mer frequency, TF over GST control)","1.12 fold enrichment (6-mer frequency, TF over GST control)","1.28 fold enrichment (6-mer frequency, TF over GST control)","1.26 fold enrichment (6-mer frequency, TF over GST control)","1.22 fold enrichment (6-mer frequency, TF over GST control)","1.33 fold enrichment (6-mer frequency, TF over GST control)"
AAATCT,"1.3 fold enrichment (6-mer frequency, TF over GST control)","1.32 fold enrichment (6-mer frequency, TF over GST control)","1.33 fold enrichment (6-mer frequency, TF over GST control)","1.25 fold enrichment (6-mer frequency, TF over GST control)","1.16 fold enrichment (6-mer frequency, TF over GST control)","1.27 fold enrichment (6-mer frequency, TF over GST control)","1.19 fold enrichment (6-mer frequency, TF over GST control)","1.24 fold enrichment (6-mer frequency, TF over GST control)"
TATGTA,"1.36 fold enrichment (6-mer frequency, TF over GST control)","1.29 fold enrichment (6-mer frequency, TF over GST control)","1.38 fold enrichment (6-mer frequency, TF over GST control)","1.35 fold enrichment (6-mer frequency, TF over GST control)","1.35 fold enrichment (6-mer frequency, TF over GST control)","1.26 fold enrichment (6-mer frequency, TF over GST control)","1.25 fold enrichment (6-mer frequency, TF over GST control)","1.28 fold enrichment (6-mer frequency, TF over GST control)"
ATTTGC,"1.32 fold enrichment (6-mer frequency, TF over GST control)","1.26 fold enrichment (6-mer frequency, TF over GST control)","1.28 fold enrichment (6-mer frequency, TF over GST control)","1.27 fold enrichment (6-mer frequency, TF over GST control)","1.43 fold enrichment (6-mer frequency, TF over GST control)","1.25 fold enrichment (6-mer frequency, TF over GST control)","1.37 fold enrichment (6-mer frequency, TF over GST control)","1.27 fold enrichment (6-mer frequency, TF over GST control)"
AATGTA,"1.14 fold enrichment (6-mer frequency, TF over GST control)","1.1 fold enrichment (6-mer frequency, TF over GST control)","1.25 fold enrichment (6-mer frequency, TF over GST control)","1.2 fold enrichment (6-mer frequency, TF over GST control)","1.15 fold enrichment (6-mer frequency, TF over GST control)","1.21 fold enrichment (6-mer frequency, TF over GST control)","1.17 fold enrichment (6-mer frequency, TF over GST control)","1.15 fold enrichment (6-mer frequency, TF over GST control)"
